Experimental data taken from PubChem BioAssay AID651636 (Sanford-Burnham Center for Chemical Genomics, 2012).
Hit rate of the full screen: of about 360,000 compounds, about 3,000 (0.83%) were called active. Shown is part of a subset that was picked to be rich in actives. A number with no mark means an inactive call. Rule as the data show it: active = inhibition above about 38%; inactive = the rest.

What follows are compounds tested against G-protein coupled receptor 183 (Homo sapiens) (UniProt P32249) (assay: EBI2 receptor antagonists, beta-arrestin recruitment, primary screen, cell-based, luminescence, 7a,25-OHC stimulation, uHTS (AID 651636;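 also: enzyme fragment complementation signal reports receptor beta-arrestin coupling in cells; 0% = agonist plus DMSO wells and 100% = wells without agonist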)). Settings: 7a,25-OHC stimulated, at 5 µM, stronger effect = higher value.
Chain of G-protein coupled receptor 183 (Homo sapiens) (P32249 whole entry, looked up, the tested form may be a part): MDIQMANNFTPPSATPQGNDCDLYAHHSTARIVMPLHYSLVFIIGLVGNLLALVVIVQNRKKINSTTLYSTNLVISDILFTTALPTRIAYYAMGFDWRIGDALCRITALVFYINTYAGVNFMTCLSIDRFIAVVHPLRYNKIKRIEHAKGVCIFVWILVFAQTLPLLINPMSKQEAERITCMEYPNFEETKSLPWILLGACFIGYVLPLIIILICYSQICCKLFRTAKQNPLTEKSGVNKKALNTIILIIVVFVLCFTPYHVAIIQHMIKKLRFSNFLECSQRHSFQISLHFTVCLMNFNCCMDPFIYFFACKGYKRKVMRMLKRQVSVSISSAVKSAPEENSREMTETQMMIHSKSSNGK

Structure (SMILES) | inhibition
CCn1c(SCC(=O)NNC(=O)c2ccc(OC)cc2)nnc1C(C)C | 12.9%
O=C(COc1ccc(Cl)cc1)N1CCN(S(=O)(=O)c2ccc(Cl)cc2)CC1 | 89.2% (active)
CCCCOCCCNC(=O)C[C@@H]1C[C@@]2(C(=O)OC)CCCCC=C2N(CCC2=CCCCC2)C1=O | 3.92%
CC[C@]1(C(=O)OC)[C@H]2C(=O)N(Cc3ccccc3)C(=O)[C@H]2[C@H]2CN=C(SCc3ccc(Cl)cc3)N21 | 19.5%
O=C(NCCNc1ccc([N+](=O)[O-])cc1)c1cccc2c(Br)cccc12 | 44.2% (active)
CCOC(=O)N1CCN(S(=O)(=O)c2ccc(Br)cc2)CC1 | 8.56%
O=C(NCc1ccc(F)cc1)C1CCN(C(=O)Nc2ccc(F)cc2)CC1 | 16%
Cc1ccc(-n2ncc3c2ncn2nc(-c4ccco4)nc32)c(C)c1 | -1.3%
COc1ccccc1CCNC(=O)C1CCN(C(=O)/C=C/c2ccccc2)CC1 | 86.2% (active)
COCCCN(C(=O)Cn1ncc2c(=O)oc3ccc(C)cc3c21)C(C)c1ccncc1 (centres undefined) | -3.25%
O=C(C[C@H]1CC[C@@H](NC(=O)c2ccncc2)[C@@H](CO)O1)NCC1CC1 | -1.01%
COc1ccccc1N1CCN(C(=O)C2Cc3ccccc3CN2C(=O)c2ccco2)CC1 (centres undefined) | 7.65%
COCCCNc1ccn2nc(-c3ccc(CC(C)C)cc3)cc2n1 | 36.9%
CCNC(=O)NC(=O)C(C)OC(=O)c1cc(S(=O)(=O)N2CCCCCC2)ccc1OC (centres undefined) | -0.223%
COc1ccc(C(=O)CC(=O)c2ccc(C)cc2)c(O)c1 | -3.66%
COc1cc(NC(=O)COC(=O)CSc2ccc3ccccc3c2)c(C)cc1[N+](=O)[O-] | -6.04%
COc1ccc(C(=O)NC2CCN(C(=O)Nc3ccc(F)cc3)CC2)cc1 | -4.2%
CN(CC(=O)Nc1ccc(OC(F)F)cc1)S(=O)(=O)/C=C/c1ccccc1 | 1.52%
O=C1C=C(c2cc(C(F)(F)F)cc(C(F)(F)F)c2)C[C@@H](c2ccc3c(c2)OCO3)C1 | 14%
Cc1ccc(OCC(=O)N2CCN(S(=O)(=O)c3ccc(Cl)s3)CC2)cc1C | 90% (active)
COc1ccc(-c2cc(NC=O)c3ncc(-c4cccc(C(=O)N(C)C)c4)n3c2)c(OC)c1 | 52% (active)
Cc1cccc(OCCC(=O)OCc2csc(CC(=O)Nc3ccccc3C)n2)c1 | -1.51%
CCOP(=O)(OCC)C(Cc1ccccc1)N=C(c1ccccc1)c1ccccc1 (centres undefined) | 23.7%

Structure (SMILES) | inhibition
Cc1ccc(NS(=O)(=O)c2ccc3c(c2)NC(=O)CO3)cc1 | -3%
Cc1cc(C)cc(NC(=O)NC2CCN(CC(=O)Nc3cccc(Cl)c3C)CC2)c1 | 18.1%
CC(=O)NCCc1ccc(S(=O)(=O)N(C)C2CCS(=O)(=O)C2)cc1 (centres undefined) | -2.21%
Cc1cccc(N2CCN(C(=O)/C=C/c3ccco3)CC2)c1C | 33%
Cc1ccc(C)c(NC(=O)CN(C)C(=O)COc2ccc3ccccc3c2)c1 | 27.2%
Cc1cccc(CS(=O)(=O)c2ncc(Cl)c(C(=O)Nc3ccc(F)cc3)n2)c1 | 30.8%
Cc1ccccc1N1CCN(C(=O)c2cccnc2)CC1 | -10.5%
Cc1ccc(-n2nc(-c3ccco3)cc2C(=O)NCc2cccnc2)cc1 | 7.84%
CC1=NNC(=O)C1Cc1c(Cl)cccc1Cl (centres undefined) | 9.3%
Cc1cccc(N2CCN(C(=O)c3cc4c(=O)[nH]c5ccccc5c4n3C)CC2)c1C | 88.2% (active)
Cc1c(NC(=O)CN2C(=O)C(=O)N(Cc3ccccc3)C2=O)c(=O)n(-c2ccccc2)n1C | 0.531%
CCC1Nc2ncnc(N3CCN(c4ccccc4)CC3)c2N(Cc2ccc(Cl)cc2)C1=O (centres undefined) | 68.8% (active)
O=C(Nc1ncc2c(n1)CC(c1ccco1)CC2=O)c1ccc(Cl)cc1 (centres undefined) | 41.8% (active)
ONC(=Nc1ccc(Cl)cc1)c1ccccc1Cl | -0.13%
COc1ccccc1N1CCN(c2nc(C)cc(=O)[nH]2)CC1 | -15.3%
CCNC(=O)COc1cc(C)c(Br)c(C)c1 | -7.22%
O=C(NCc1ccccc1)C1CCCN(S(=O)(=O)c2cccs2)C1 (centres undefined) | -3.94%
COc1ccc([C@H]2CC(=O)C=C(c3ccc(OC(F)(F)F)cc3)C2)cc1OC | 31%
CCOc1ccc(CCN2C(=O)C(=O)N([C@@H](CC(C)C)CN3CCC[C@H]3CN3C(=O)C(=O)NC[C@@H]3Cc3ccccc3)C[C@@H]2CC(C)C)cc1 | -13.2%
COc1ccc(Nc2cc(Sc3ccc(OC)cc3)ncn2)cc1 | 55.7% (active)
O=C1C(=O)N(c2ccccc2)c2ccccc21 | 4.82%
O=C(NCCN1CCCC(O)C1)c1cc(COc2c(F)cccc2F)on1 (centres undefined) | -9.61%
CCCCN1CC(CO)Oc2cccc(F)c2S1(=O)=O (centres undefined) | -9.52%

Structure (SMILES) | inhibition
COc1ccc(OCc2cc(C(=O)N3CCCC3)no2)c2ccccc12 | -12.2%
Cc1cccc(-c2nc(CS(=O)CC(=O)NC(C)CCc3ccccc3)c(C)o2)c1 (centres undefined) | 0.721%
CC(=O)c1nn(-c2cccc(Br)c2)cc1C(=O)c1cccc2ccccc12 | 12%
Cc1ccc(C(=O)NCC(=O)OCC(=O)NC2CCCCCCC2)cc1 | -2.06%
CC(=O)c1ccc(NC(=O)CCc2nnc3ccc(NCc4ccco4)nn23)cc1 | -2.75%
CCNC(=S)N1CCC(c2nc3cc(C)c(C)cc3[nH]2)CC1 | -8.84%
COc1ccc(NC(=O)CCNS(=O)(=O)c2ccc3c(c2)c(=O)n(C)c(=O)n3C)cc1OC | -1.47%
COc1ccc(OCC(=O)N2CCN(C(=O)c3cccs3)CC2)cc1 | 49.9% (active)
CCOC(=O)C1=NN(c2ccc(Cl)cc2)/C(=C/C2=NCCc3cc(OC)c(OC)cc32)S1 | 6.84%
Cc1ccc(C(=O)O)cc1S(=O)(=O)NCC1CCCO1 (centres undefined) | -0.989%
Cc1nc2ccc(C(=O)N3CCSCC3)cc2s1 | -12.2%
O=C(NCc1ccc(Cl)cc1)c1cc2c(nc3sccn32)s1 | 12.5%
COc1ccccc1N1CCN(C(=O)c2cc(=O)c3cc(C)cc(C)c3o2)CC1 | 72.9% (active)
CCN(CC)c1ccc(S(=O)(=O)N2CCCCC2)cc1NC(=O)C1=COCCO1 | 1.67%
COc1cc(S(=O)(=O)N(Cc2cccs2)C2CC2)ccc1-n1cnnn1 | 6.23%
CC[C@]12c3[nH]c4cc(CCC(=O)N(C)C)ccc4c3CCN1C(=O)[C@@H](CC(=O)NCc1ccco1)C[C@@H]2C(=O)N1CCN(C(=O)c2ccco2)CC1 | -5.36%
CCCNC(=O)C1(C)CCN(C(=O)c2ccc(F)cc2Cl)C1 (centres undefined) | -4.71%
COc1ccc(NC(=S)N2N=CCC2c2ccccc2)cc1 (centres undefined) | 3.93%
CN(CC(=O)Nc1ccc(Cl)cc1)C(=O)CNC(=O)c1ccc2ccccc2c1 | 2.02%
COc1ccccc1-c1cc2nc(NCc3cccc(Cl)c3)ccn2n1 | 4.55%
O=C(CSc1nnnn1C1CCCC1)Nc1ccc2c(c1)OCCO2 | 0.834%
Cc1ccc(OCC(=O)N2CCN(C(=O)c3cccnc3)CC2)cc1 | 50.4% (active)
O=C(NCCS(=O)(=O)N1CCN(c2ccc(F)cc2)CC1)c1ccc2c(c1)OCO2 | 5.18%

Structure (SMILES) | inhibition
CC(C)[C@H](NC(=O)c1ccc(F)cc1)C(=O)OCC(=O)NC(=O)c1cccn1C | -1.33%
CCc1nccn1S(=O)(=O)c1cccc([N+](=O)[O-])c1 | 2.08%
O=C(NCc1ccc(Cl)cc1)C1CCN(S(=O)(=O)c2cccs2)CC1 | 53% (active)
CCc1ccccc1NC(=S)Nc1cc(OC)c(NC(=O)C(C)C)cc1OC | -4.78%
CC1(Cc2cccc(C#N)c2)C(=O)Nc2ccc(-c3cccc(C(F)(F)F)c3)cc21 (centres undefined) | 17.2%
CCCCn1nnnc1C(c1cc2ccccc2o1)N(C)Cc1ccc(Cl)c(Cl)c1 (centres undefined) | 15.8%
CCC1([N+](=O)[O-])COC(c2ccc(C(C)C)cc2)OC1 (centres undefined) | -3.46%
CC(C)Oc1ccc(C(=O)NC(C)(C)CO)cc1 | -14.5%
C=CC[C@H](CC(=O)N(CCO)Cc1ccccc1)C(=O)N[C@@H](COC(=O)[C@@H](CC=C)Cc1ccc(F)cc1)Cc1ccccc1 | 27%
Cc1nc(-c2ccccc2)sc1C(=O)/C=C/c1ccccc1 | 55.4% (active)
CN1C(=O)CC(N2CCN(c3ccccn3)CC2)C1=O (centres undefined) | 1.43%
O=C(/C=C/c1ccccc1[N+](=O)[O-])OCC(=O)N1CCCC1 | -0.221%
N#CC(=C1CCCC1)c1nc(-c2ccc(Cl)cc2)cs1 | 54.1% (active)
CC(=O)c1ccc(NC(=S)N(Cc2ccccc2)C(C)C2CC2)cc1 (centres undefined) | -3.28%
CC(=O)NC1=NN(C(C)=O)C(C)(CCS(=O)(=O)c2ccc(Cl)c(Cl)c2)S1 (centres undefined) | -4.01%
CC1CN(C2CCN(C(=O)COc3ccccc3)CC2)CC(C)O1 (centres undefined) | -0.0245%
OC[C@@H]1CN(C2CCCC2)C[C@H](n2cnc3c(NC4CCC4)ncnc32)O1 | -9.08%
CCCc1cc(=O)[nH]c(SCc2ccc(C#N)cc2)n1 | -20.6%
O=C(c1ccc(Cl)nc1)N1CCN(S(=O)(=O)c2ccc3c(c2)OCCO3)CC1 | 17.6%
COc1ccc(C(=O)/C=C/c2ccc(OC3CSC3)cc2)cc1 | 60.1% (active)
